Source: PubChem
This is a sample that favours compounds with a hit; in the whole collection about 4.2% have one here.
Wnt act – Wnt/beta-catenin pathway activators, primary screen, cell-based, plate reader, single point. activation, % at 9.35 µM. Wnt/beta-catenin reporter cell assay, activator. 1.2% of 300,000 active; in the data active = activation above about 30%, passing the limit was not always enough; inconclusive = no clear call, values can overlap the other calls;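 also: 0% = neutral control wells and 100% = positive control wells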
DAX1 StAR inh – DAX1 (NR0B1) inhibitors on StAR promoter, primary screen, cell-based, luminescence, SF-1 (NR5A1), full-length DAX-1; inhibition, % at 6.8 µM; 1.1% of 370,000 active; HEK293T StAR-luciferase reporter, SF-1/DAX-1 repression relief;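 active = inhibition above the mean over all tested compounds plus 3 SD, cut at about 3.6% in these data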;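 also: 0% = DAX-1 cells with DMSO and 100% = cells lacking DAX-1 with DMSO; higher inhibition means more luminescence from relief of DAX-1 repression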
hgDAF12 agonist – H. glycines DAF-12 receptor agonists, primary screen, cell-based, luminescence, HEK293, GAL4 fusion, UAS-luciferase. HEK293 GAL4-hgDAF12 UAS-luciferase reporter, agonist luminescence; normalized to butyrate control. activation, % at 6.8 µM. 1.8% of 370,000 active;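 active = activation above a cutoff set at the mean of all screened compounds plus 3 SD, cut at about 10% in these data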;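 also: 0% = DMSO wells and 100% = sodium butyrate wells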
ssDAF-12 act – S. stercoralis DAF-12 nuclear receptor activators, primary screen, cell-based, luminescence, HEK293, GRIP1 co-expression, lit1-tk-luc; 1% of 370,000 active; Nuclear hormone receptor DAF-12 (Strongyloides stercoralis); AID 652126, 2013; activation, % at 6.8 µM; HEK293 ssDAF-12/GRIP1 lit1-tk-luc reporter; % of 3 µM dafachronic acid response;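 active = activation above the mean over all tested compounds plus 3 SD, cut at about 0.9% in these data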;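 also: 0% = DMSO-only wells and 100% = 3 µM delta7-dafachronic acid wells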
esBAF inh – Bmi1 luciferase reporter increase in mESCs, primary screen, esBAF inhibitor project, mouse ES cells, Bmi1 luciferase knock-in, single point; 24 h; 100% = twice the neutral-well signal; reporter increase, % at 12.5 µM; 2% of 350,000 active; in the data active = activation above about 40%; inconclusive = no clear call, values can overlap the other calls;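 also: 0% = median of the plate's neutral control wells and 100% = double that signal; a rise in the Bmi1 reporter signal indicates esBAF inhibition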
hcDAF-12 act – H. contortus DAF-12 nuclear receptor activators, primary screen, cell-based, luminescence, HEK293, lit1-tk-luc reporter; HEK293 hcDAF-12 lit1-tk-luc reporter; 0% DMSO, 100% Δ7-dafachronic acid; activation, % at 6.8 µM; 1.4% of 370,000 active; AID 652067, 2013;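 active = activation above the mean of all tested compounds plus 3 SD, cut at about 5.5% in these data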;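 also: 100% = response to 3 µM Δ7-dafachronic acid high control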
Active calls of the source: *; ? = inconclusive; · = not tested or not shown; ! = a repeat was not active.

SMILES	Wnt act	DAX1 StAR inh	hgDAF12 agonist	ssDAF-12 act	esBAF inh	hcDAF-12 act
Cc1ccc(C)c(CNC(=O)Nc2ccccc2)c1	3	1	7	0	51*	3
C[C@H](O)C#Cc1ccc([C@H]2[C@H]3CN(C(=O)Nc4ccccc4)CCCCN3[C@H]2CO)cc1	·	·	·	·	13	·
C[C@H](CO)N1C[C@H](C)[C@H](CN(C)C(=O)Nc2cccc3ccccc23)Oc2ccc(NC(=O)Nc3ccccc3)cc2CC1=O	·	·	·	·	1	·
O=C(CSc1ncccn1)NC(=O)NCc1ccco1	36*	-1	0	0	-6	-1
CO[C@H]1CN(C)C(=O)c2cc(NC(=O)Nc3cccc(F)c3)ccc2OC[C@@H](C)N(C(=O)Nc2c(C)noc2C)C[C@@H]1C	·	·	·	·	1	·
Cn1nc(-c2ccc(Cl)cc2)c2cc(C(=O)N3CCN(c4ccccc4)CC3)sc21	-5	0	2	0	-7	5.7*
CCOC(=O)c1c(NC(=O)CSc2nc3cc(Cl)ccc3s2)sc(C(C)=O)c1C	·	0	1	-1	·	5.8*
COC(=O)c1sc(NC(=O)Cc2cccs2)nc1C	·	2	7	-1	42*	1
O=C(C[C@H]1C[C@H]2c3cc(NC(=O)Nc4ccc(C(F)(F)F)cc4)ccc3O[C@H]2[C@H](CO)O1)NCCc1ccccc1	·	·	·	·	0	·
C[C@@H]1CCCCO[C@@H](CN(C)CC2CCCCC2)[C@H](C)CN([C@H](C)CO)C(=O)c2cc(NS(=O)(=O)c3cccs3)ccc2O1	·	·	·	·	6	·
COc1ccc(NC(=O)c2cc(-c3ccccc3OC)on2)cc1	·	-2	6	0	13	3
C(=N/n1c2ccccc2c2ccccc21)/c1ccco1	·	0	1	-1	-7	1
COc1ccc(NC(=O)N(C)C[C@H]2OCc3ccccc3-c3c(n(C)c4ccccc34)C(=O)N([C@@H](C)CO)C[C@H]2C)cc1	·	·	·	·	5	·
O=C(CSc1nnc([C@@H]2CCCN2)o1)c1ccc(Cl)cc1	37*	1	2	-1	14	0
CCOC(=O)c1sc(Nc2ccccc2)nc1C	·	2	7	-1	78*	2
CCN(c1cc(C)cc(C)c1)S(=O)(=O)c1nnc(NC(=O)c2ccco2)s1	4	-1	0	-1	0	-1
O=C(C1COc2ccccc2O1)N1CCc2ccccc2C1 (stereo unspecified)	·	0	6	-1	47*	1
Fc1ccccc1CSCc1nc2ccccc2[nH]1	2	2	7	0	64*	2
NC(=S)N/N=C/c1ccc(-c2cccc([N+](=O)[O-])c2)o1	·	-1	-1	-1	·	-2
Cn1c(SCCc2ccccc2)nnc1-c1ccco1	·	2	13*	0	·	5
O=C(Nc1ccc(C(=O)O)cc1)/C(=C\C=C\c1ccccc1)NC(=O)c1ccccc1Cl	19	4.3*	4	-1	·	1
Cc1cc(N(CCO)CCO)ccc1N=Nc1cc(F)ccc1F	-2	1	9	0	59*	0
C=CCN1C=C2C(=O)C(C)(OC(=O)C3CCCC3)C(=O)C=C2C=C1c1ccsc1 (stereo unspecified)	0	1	6	1.4*	-4	4
CO[C@H]1CN(C)C(=O)c2cc(NC(=O)Nc3ccc(Cl)cc3)ccc2OC[C@H](C)N(C)C[C@H]1C	·	·	·	·	0	·
CCn1c(/C=C\c2ccccc2C)nc2ccccc2c1=O	4	-1	3	-2	·	0
SMILES	Wnt act	DAX1 StAR inh	hgDAF12 agonist	ssDAF-12 act	esBAF inh	hcDAF-12 act
C[C@H](CO)N1C[C@H](C)[C@@H](CN(C)C(=O)Cc2ccccn2)Oc2ncc(-c3cncnc3)cc2C1=O	·	·	·	·	-3	·
Oc1ccc(-c2cn3ccccc3n2)cc1O	23	2	8	0	5	6.1*
O=[N+]([O-])c1ccc(NC(=S)N2CCCC2)cc1	-1	0	2	0	9	-1
C[C@@H]1CN([C@@H](C)CO)C(=O)Cc2cc(NC(=O)Cc3ccccc3)ccc2O[C@@H]1CN(C)C	·	·	·	·	0	·
O=C(NC(=S)Nc1ccc(N2CCOCC2)cc1)c1cccs1	-1	4.0*	12*	1	28	4
COc1ccc2nc(NC(=S)NC(=O)c3ccco3)sc2c1	22	1	11*	0	·	3
CCn1c(SCC(=O)c2ccccc2)nnc1-c1cnccn1	36*	1	3	0	50*	2
C=CCn1cccc(C(=O)Nc2ccc(C)cc2)c1=O	2	0	3	-1	39	1
Cc1cc2c(cc1C)CN(c1ccccc1)C2	49*	2	12*	0	48*	5
COCC1CCCN(C(=O)c2cc(COc3ccc(C(C)=O)cc3)on2)C1 (stereo unspecified)	36*	4.2*	10	-1	70*	5.7*
COc1ccccc1C1CCN(C(=O)c2ccccc2)CC1	-2	0	-1	-1	7	-1
Cc1cccc(NC(=S)N/C(=N/S(=O)(=O)c2ccccc2)c2ccccc2)c1	-4	1	12*!	1	78*	-1
COc1ccc(C(=O)COC(=O)c2cccnc2Cl)c(OC)c1	-1	1	13*	-1	·	0
O=C(C[C@H]1C=C[C@@H](NC(=O)CN2CCOCC2)[C@H](CO)O1)NC1CCCCC1	·	·	·	·	1	·
COc1cccc(-c2csc(NC3OC(=O)c4c3ccc(OC)c4OC)n2)c1 (stereo unspecified)	15	0	3	0	·	4
CCC(=O)Nc1ccc2c(c1)C(=O)N(C)C[C@@H](OC)[C@H](C)CN(CC1CC1)[C@H](C)CO2	·	·	·	·	1	·
O=C(NCCN1CCOCC1)c1noc2c1CCc1ccccc1-2	14	1	7	-1	22	3
O=C(Nc1nnc(-c2ccc3c(c2)OCCO3)o1)C1CCCCC1	33*	1	4	1	·	1
O=C(O)c1cccc2c1-c1ccccc1/C2=N\Nc1ccccc1	25	1	8	0	63*	4
Cn1cccc1-c1cc(C(=O)N/N=C/c2ccccc2Cl)[nH]n1	10	0	7	0	55*	1
COc1ccc(/C(N)=N/OC(=O)c2ccc3c(c2)OCO3)cc1OC	16	0	2	-1	36	-1
